Measured values taken from PubChem BioAssay.
Activity calls are given as the source filed them.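 How the source made its calls: active means compounds giving at least 50% inhibition in the cell-based MKP-3 phosphatase rescue imaging test; inactive means the rest.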

Molecular target: Dual specificity protein phosphatase 6 (Homo sapiens) (UniProt Q16828)
Test: Primary imaging screen for DUSP6 inhibitors that restore phospho-Erk in transfected HeLa cells, chemical complementation (AID 609);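 further: phospho-Erk level distribution per well compared with pooled transfected vehicle control wells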
Settings: HeLa MKP-3 transfected, phospho-Erk imaging KS statistic; at 10 µM; active compounds read high; cells stimulated with TPA for 15 min

Sequence of Dual specificity protein phosphatase 6 (Homo sapiens) (Q16828 whole entry, looked up): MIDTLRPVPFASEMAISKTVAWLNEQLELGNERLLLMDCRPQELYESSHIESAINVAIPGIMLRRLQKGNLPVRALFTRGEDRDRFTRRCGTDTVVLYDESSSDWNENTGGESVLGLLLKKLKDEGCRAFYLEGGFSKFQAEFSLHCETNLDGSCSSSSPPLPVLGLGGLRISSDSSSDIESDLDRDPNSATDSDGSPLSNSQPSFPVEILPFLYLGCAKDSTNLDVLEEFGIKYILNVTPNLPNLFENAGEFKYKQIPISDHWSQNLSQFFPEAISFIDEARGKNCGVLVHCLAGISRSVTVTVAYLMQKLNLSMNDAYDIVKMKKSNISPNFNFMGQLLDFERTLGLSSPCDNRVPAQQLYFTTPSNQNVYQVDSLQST

inhibition, inactive:
COc1cccc(C(=O)OC2CCCN(C)C2)c1 (stereo not given) 9.42%
FC(F)(F)c1cccc(N2CCc3cn[nH]c32)c1 15.9%
Cc1cc(=O)oc(C)c1C(=O)NCCC1=CCCCC1 1.63%
COCCNC(=O)C(C#N)c1nc2ccccc2nc1N1CCN(Cc2ccc3c(c2)OCO3)CC1 (stereo not given) -2.09%
Cc1cc(CC(=O)O)c(C)cc1CC(=O)O -7.67%
Nc1nc2n(n1)C(c1cccs1)CC(c1ccc(F)cc1)N2 (stereo not given) 5.65%
CCOC(=O)C1=Nc2ccccc2C1=[N+]=[N-] -5.95%
CCc1nc2c(sc3nc(N4CCOCC4)c4c(c32)CC(C)(C)OC4)c(=O)o1 3.42%
CC(=O)/C(C#N)=C1\NC(=O)C(Cc2ccccc2Cl)S1 (stereo not given) 7.42%
COC(=O)/C=c1/s/c(=C(\C#N)C(=O)NCc2ccco2)n(-c2ccccc2)c1=O 1.48%
O=C(NCCCN1CCOCC1)C1(c2ccccc2)CCOCC1 -3.95%
CCN(CC)CCN1C(=O)C(=O)/C(=C(/O)c2c(C)[nH]c(C(=O)OC)c2C)C1c1ccccc1 (stereo not given) -11.9%
Cc1ccc(S(=O)(=O)c2cc3c(=O)n4cccc(C)c4nc3n(CC3CCCO3)c2=N)cc1 (stereo not given) -8.27%
COC(=O)C(NC(=O)c1ccco1)(Nc1nc(C)cs1)C(F)(F)F (stereo not given) -6.59%
CC(=O)C1=C(O)C(=O)N(c2ccc(Br)cn2)C1c1ccccc1F (stereo not given) 3.97%
Cc1ccc(S(=O)(=O)N(CC(O)CN2CCOCC2)c2cc(Cl)ccc2Cl)cc1 (stereo not given) 7.42%
CCNC(=O)COn1c(SCC(=O)NCC)nc2ccccc2c1=O -4.7%
CCCOc1cccc(C2/C(=C(/O)c3ccc(F)cc3)C(=O)C(=O)N2CCN(C)C)c1 (stereo not given) -2.91%
Cc1ccc(N(CN2C(=O)C3CC=CCC3C2=O)C(=O)c2ccco2)cc1Cl (stereo not given) -7.28%
O=c1[nH]cnc2c1cnn2Cc1ccccc1 -3.97%
COC(=O)C(NC(C)=O)(Nc1ccc(Br)cn1)C(F)(F)F (stereo not given) -4.59%
COC(=O)/C=c1/s/c(=C(/C#N)C(=O)N2CCCCC2)n(-c2ccccc2)c1=O -5.81%
O=c1c2sc3nc(N4CCOCC4)c4c(c3c2ncn1Cc1ccco1)CCCC4 21.8%
COc1ccc(CC(=O)n2c(CC#N)nc3ccccc32)cc1OC -0.233%
CCN(CC)CCN1C(=O)C(O)=C(C(=O)c2cc3ccccc3o2)C1c1cccnc1 (stereo not given) 3.56%
COc1ccc(CSc2nnc3n(C)c(=O)c4c5c(sc4n23)CCCC5)cc1 17.8%
CC(NC(=O)Nc1cccnc1)(C(F)(F)F)C(F)(F)F 7.93%
CCOC(=O)CSc1nnc(C)c(=O)[nH]1 -16.8%
O=S(=O)(/C=C/c1ccccc1)Nc1ccc2c(c1)OCO2 -2.59%
Cn1c(=O)c2c3c(sc2n2c(SCC(=O)c4ccccc4)nnc12)COC(C)(C)C3 9.07%
COc1cccc(C2C(C(=O)c3sc(C)nc3C)=C(O)C(=O)N2CCN2CCOCC2)c1OC (stereo not given) 18.2%
NC(=O)C1CCN(C2OC(=O)c3ccccc32)CC1 (stereo not given) 5.65%
CCCCOC(=O)c1[nH]c(C)c(C(=O)OC)c1C 37%
CCSc1nnc(NC(=O)C(C)(C(F)(F)F)C(F)(F)F)s1 1.9e-07%
Cc1ccc(N2C(=O)CC3(CC4C=CC3C4)C2=O)cc1 (stereo not given) -2.09%
Cn1c(NCC(O)c2ccccc2)nc2c1c(=O)n(Cc1ccc(Cl)cc1)c(=O)n2C (stereo not given) -9.53%
N#Cc1nc(-c2ccc(F)cc2)oc1N1CCCC1 9.07%
COC(=O)/C(C#N)=C1/SC=C(C)N1c1ccccc1 -13.3%
COc1ccc2nc(/N=C(\N)NC(=O)C(C)(C)C)nc(C)c2c1 9.91%
O=C(NCCCNCc1ccccc1)/C(=N\O)c1ccccc1 15.9%
